In the library only some 2.4% were active in any assay of this set; here they are far more common.
D2 PAM-1 = HTS Assay for Positive Allosteric Modulators of the Human D2 Dopamine Receptor: Primary Screen for Potentiators; AID 485347, 2010; D(2) dopamine receptor (Homo sapiens), P14416; potentiation, % at 10 µM; HEK293 T-REx D2, calcium flux, EC20 dopamine potentiation; 0.34% of 340,000 active;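 active means potentiation over 3 SD above the plate norm, cut at about 30% in these data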
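Calcium flux readout, no-wash dye, 1 read/s. Inducible HEK293 Trex D2 line, overnight 30 C. Compound alone 180 s (agonist flags), then EC20 dopamine, another 180 s to score potentiation.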
D2 PAM-2 = Beta-Arrestin HTS for Positive Allosteric Modulators of the Human D2 Dopamine Receptor: Potentiators; potentiation, % (no concentration beside the values); DiscoveRx D2 beta-arrestin cells, luminescence, 90 min; 100% = 57 uM dopamine signal; 0.23% of 360,000 active; in the data active means potentiation above about 50%; inconclusive means mostly about 30% to 49%
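PathHunter D2 cells, attached overnight at 37 deg C, received compound in DMSO plus dopamine at EC20 (50 nM final) for 90 min at 37 deg C. Beta-arrestin recruitment was read as luminescence after 1 h with detection reagent at ambient temperature.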
D2 ag-1 = Beta-Arrestin HTS for Positive Allosteric Modulators of the Human D2 Dopamine Receptor: Agonists | D(2) dopamine receptor (Homo sapiens), P14416 | DiscoveRx PathHunter D2 beta-arrestin, luminescence, 90 min; 100% = 57 uM dopamine signal | activation, % (no concentration beside the values) | 0.084% of 360,000 active | AID 624465, 2012; in the data active means activation above about 40%; inconclusive means between about 15% and that limit
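Agonist mode: compounds alone added to overnight-plated D2 PathHunter cells for 90 min at 37 C, with 57 uM final dopamine (EC100) defining full response. Beta-arrestin recruitment detected by chemiluminescent reagent, read after 1 h at ambient temperature.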
D2 ag-2 = HTS Assay for Allosteric Agonists of the Human D2 Dopamine Receptor: Primary Screen for Agonists; HEK293 T-REx D2 cells, calcium flux agonist mode; AID 485358, 2010; 0.53% of 340,000 active; activation, % at 2 µM;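 active means activation over 3 SD above normal in the single-dose calcium agonist read, cut at about 30% in these data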
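Calcium-flux readout, 1 cycle/sec over 180 s following compound pin transfer, in inducible HEK293 Trex D2 cells (force-coupled); dopamine controls included. Positive calcium responses during this window marked compounds as potential agonists.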
D2 antag = HTS Assay for Allosteric Antagonists of the Human D2 Dopamine Receptor: Primary Screen for Antagonists. HEK293 TREx D2 cells, calcium flux, dopamine EC80. inhibition, % at 10 µM. 2% of 340,000 active. AID 485344, 2010; in the data active means inhibition above about 30%; inactive means below that, where a call was filed
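Calcium flux kinetic readout in an inducible HEK293 TREx D2 line plated overnight at 30 C. After 180 s compound exposure, an EC80 dopamine challenge follows with another 180 s kinetic read to detect antagonism.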
D3 arrestin ag = qHTS of D3 Dopamine Receptor Agonist: D3 Dopamine Receptor B-arrestin Agonist Confirmatory Assay | shares compounds with D2 ag-2 | DiscoveRx D3 beta-arrestin cells, luminescence, 90 min | Potency, µM (titrated, usually from 76.9 µM), usual class: activators | 4% of 2,300 active | AID 720506, 2013; further: nearly all actives have a fitted effect of over 70% in size
Target sequence (P35462 whole entry, looked up): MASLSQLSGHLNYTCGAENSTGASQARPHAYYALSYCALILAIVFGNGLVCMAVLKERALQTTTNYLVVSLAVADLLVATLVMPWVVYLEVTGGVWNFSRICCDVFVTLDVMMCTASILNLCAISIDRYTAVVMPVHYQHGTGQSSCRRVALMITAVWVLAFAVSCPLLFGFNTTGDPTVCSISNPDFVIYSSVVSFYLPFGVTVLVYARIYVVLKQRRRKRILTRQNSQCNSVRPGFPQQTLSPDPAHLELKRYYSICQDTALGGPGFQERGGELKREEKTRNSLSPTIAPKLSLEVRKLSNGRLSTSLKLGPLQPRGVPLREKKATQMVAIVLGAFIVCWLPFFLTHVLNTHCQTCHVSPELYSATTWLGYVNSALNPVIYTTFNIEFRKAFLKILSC
D2 ag-3 = qHTS of D3 Dopamine Receptor Agonist: D2 Dopamine Receptor B-arrestin Agonist Counterscreen | shares compounds with D2 ag-2 | DiscoveRx PathHunter D2 beta-arrestin, luminescence, 90 min; response scale: percent relative to full dopamine signal | Potency, µM (series often up to 76.9 µM), hits mostly activators | 5.9% of 2,300 active; further: nearly all actives have a fitted effect of over 70% in size
Of the large screens only hits and unclear results are named; the others gave an inactive call (follow-up assays come after a bar, where shown). Unless noted, the call rests on the fitted dose curve; in most records, active means well fitted activation curve with a large enough effect; inconclusive means small, poorly fitted or top-dose-only effect; inactive means flat fitted curve, though single readings scatter.

O=c1[nH]c2ccccc2n1CCCN1CCCCC1	none
Cn1c(CC(=O)NCCO)c(Sc2ccccc2)c2ccccc21	D2 ag-2 50 | D3 arrestin ag inactive | D2 ag-3 inactive
[O-]/[N+](=C/c1ccccc1)c1ccccc1	none | D3 arrestin ag inactive | D2 ag-3 inactive
COc1ccc2c(C(=O)CN3CCSCC3)c[nH]c2c1	none
COc1ccccc1CC(=O)Nc1ccc(S(=O)(=O)N2CCOCC2)cc1	none
CCN(CC)C(=O)CSc1nnc(-c2ccc(S(=O)(=O)N3CCOCC3)cc2)n1C	none
O=C(NCCCN1CCN(c2ccccc2F)CC1)Nc1ccc(F)cc1	D2 ag-2 76, D2 antag 81 | D3 arrestin ag inactive | D2 ag-3 inconclusive
O=C(c1ccc(S(=O)(=O)N2CCCCCC2)cc1)N1CCN(c2ccccc2F)CC1	none (no result: D2 PAM-1, D2 ag-2, D2 antag)
O=C(Cn1cc(C(=O)c2cccs2)c2ccccc21)Nc1ccc(Br)cc1	none (no result: D2 PAM-2, D2 ag-1, D2 antag)
COc1ccc(NC(=O)COc2coc(CN3CCN(c4ccccc4)CC3)cc2=O)cc1	D2 ag-2 50 | D3 arrestin ag inactive | D2 ag-3 inactive
Cc1ccc(S(=O)(=O)NCC(=O)OC(C)C(=O)NCc2ccc3c(c2)OCO3)cc1 (stereo not given)	none (no result: D2 PAM-1, D2 ag-2, D2 antag)
CCN(C(=O)c1noc2c1COc1ccc(C)cc1-2)c1cccc(C)c1	none (no result: D2 PAM-2, D2 ag-1, D2 antag)
COc1ccc(-c2cc3nc(C)c(CCC(=O)Nc4ccccc4C(C)=O)c(C)n3n2)c(OC)c1	none (no result: D2 PAM-2, D2 ag-1, D2 antag)
CCOC(=O)C(=CNc1ccc(NC2=NCC(C)(C)S2)cc1)C(=O)OCC	none
COc1ccccc1CCNC(C)CCc1ccc(O)cc1 (stereo not given)	D2 ag-2 41 | D3 arrestin ag inconclusive | D2 ag-3 inactive
CC(C)[C@@H](C(=O)N1CCN(Cc2ccc3c(c2)OCO3)CC1)n1nnc2ccccc2c1=O	none (no result: D2 PAM-1, D2 ag-2, D2 antag)
CC(C)N1CCN(CC2COc3ccccc3O2)CC1 (stereo not given)	D2 ag-2 35 | D3 arrestin ag inactive | D2 ag-3 inactive
COCc1c(C(=O)N2CCN(CCOc3ccccc3)CC2)oc2ccccc12	D2 ag-1 inconclusive, D2 ag-2 80, D2 antag 77 | D3 arrestin ag 0.32µM | D2 ag-3 inconclusive
Clc1ccc(-n2ncc3c(NCc4ccco4)ncnc32)cc1	none | D3 arrestin ag inactive | D2 ag-3 inactive
O=C1C(=O)N(C/C=C/c2ccccc2)c2ccccc21	none
O=c1c(N2CCN(c3cccc(C(F)(F)F)c3)CC2)csc2ccccc12	none (no result: D2 PAM-2, D2 ag-1, D2 antag)
COc1cc2c(cc1OC)C(=O)C(c1ccc3c(c1)OCO3)CC2 (stereo not given)	none (no result: D2 PAM-1, D2 ag-2, D2 antag)
Cc1ccc(-n2nc(CO)c(C(=O)NCCO)n2)cc1	none (no result: D2 PAM-2, D2 ag-1, D2 ag-2, D2 antag)
COc1ccc(OCC(=O)N(Cc2cccc(OC)c2)C2CCS(=O)(=O)C2)cc1 (stereo not given)	none (no result: D2 PAM-1, D2 PAM-2, D2 ag-1, D2 antag)
CCN1CCN(CCCOc2ccccc2-c2ccccc2)CC1	none
O=C(Nc1ccc(NC(=O)c2ccc([N+](=O)[O-])cc2[N+](=O)[O-])cc1)c1ccco1	D2 PAM-2 inconclusive, D2 ag-2 47 | D3 arrestin ag inconclusive | D2 ag-3 inactive
CCC(C)(C)C1CCC2(CC1)NC(=O)N(CC(=O)N(C)Cc1ccc3c(c1)OCCO3)C2=O (stereo not given)	none | D3 arrestin ag inactive | D2 ag-3 inactive
Fc1ccccc1CN1CCN(c2ncccn2)CC1	D2 PAM-2 inconclusive, D2 ag-1 98, D2 ag-2 84, D2 antag 84 | D3 arrestin ag inconclusive | D2 ag-3 7.9µM
CCS(=O)(=O)c1nc(S(=O)(=O)c2ccc(Cl)cc2)c(NCc2ccc(Cl)cc2)s1	none (no result: D2 PAM-2, D2 ag-1, D2 antag)
CCc1ccc(/C=N/NC(=O)c2nnn(-c3nonc3N)c2C(C)C)cc1	none | D3 arrestin ag inactive | D2 ag-3 inactive
CC(=O)Nc1cccc(NC(=O)CSc2nnnn2-c2ccc3c(c2)OCO3)c1	none (no result: D2 PAM-2, D2 ag-1)
COc1cccc(N2CCN(Cc3nc(N)nc(N4CCCc5ccccc54)n3)CC2)c1	D2 ag-1 inconclusive, D2 ag-2 55.5, D2 antag 58.9 | D3 arrestin ag inactive | D2 ag-3 inconclusive
CC1(C)C2CCC(C2)C1(C)NC(=O)CNCc1cccs1 (stereo not given)	none | D3 arrestin ag inactive | D2 ag-3 inactive
CCOC(=O)c1ccc(NC(=O)CN2CCN(C(=O)c3ccco3)CC2)cc1	D2 ag-1 inconclusive, D2 ag-2 80, D2 antag 67 | D3 arrestin ag 22µM | D2 ag-3 inconclusive
Cc1ccc(-n2nc3c(=O)n(CC(=O)NCc4ccccn4)nc(C)c3c2C)cc1	D2 ag-2 52 | D3 arrestin ag inactive | D2 ag-3 inactive
COc1cccc(N2CN(CCc3ccccc3)CNC2=S)c1	D2 ag-2 37 | D3 arrestin ag inactive | D2 ag-3 inactive
c1ccc(CCCN2CCN(c3ccccn3)CC2)cc1	D2 ag-2 76, D2 antag 75 | D3 arrestin ag inconclusive | D2 ag-3 inconclusive
CCOC(=O)C1CCCN(C(=S)NC2CCCCC2)C1 (stereo not given)	none (no result: D2 PAM-1, D2 ag-2, D2 antag)
Cc1cccc2sc(NC(=O)CSCc3ccccc3)nc12	D2 ag-2 44 | D3 arrestin ag inactive | D2 ag-3 inactive
C[C@H](NC(=O)c1[nH]cnc1C(=O)N[C@H](C)c1ccccc1)c1ccccc1	none | D3 arrestin ag inactive | D2 ag-3 inactive
Cc1ccc(S(=O)(=O)N2CCOC2CNC(=O)C(=O)NCc2ccc3c(c2)OCO3)cc1 (stereo not given)	D2 antag 66 | D3 arrestin ag inactive | D2 ag-3 inactive
O=C(CN1CCCC1)Nc1ccc(Br)cc1[N+](=O)[O-]	none

High-throughput results as filed in PubChem.
